Test results: PubChem BioAssay AID1159580 (chemical genetic matrix, 2015)
Hit rate of the full screen: of about 5,500 compounds, about 2,000 (36%) were called active. Another 18% or so got no clear call; they are omitted. No stated cut-off is given here; in the data, active means normalized growth mostly below about 0.91 (no sharp cut-off); inconclusive means no clear call, values can overlap the other calls; inactive means mostly above about 0.92. The list shows a part of the results.

Assay: chemical genetic growth profiling, strain panel (AID 1159580);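 further: tested at 20 µM; growth read once vehicle control cultures reached saturation at 30 °C; 1 = growth at the plate median or of vehicle wells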
Settings: S. cerevisiae deletion strains, growth OD

Measured: normalized growth

N=C(N)c1ccc(N)cc1
inactive: locus YAL013W, strain DEP1, stronger effect = lower value 1.01 | locus YAL040C, strain CLN3, stronger effect = lower value 0.975 | locus YCL061C, strain MRC1 (second series), stronger effect = lower value 0.998 | locus YDR363W, strain ESC2, stronger effect = lower value 0.981 | locus YER002W, strain NOP16, stronger effect = lower value 0.997 | locus YGR229C, strain SMI1, stronger effect = lower value 1.01 | locus YMR307W, strain GAS1, stronger effect = lower value 1 | locus YNL128W, strain TEP1, stronger effect = lower value 0.978 | locus YNL153C, strain GIM3, stronger effect = lower value 1 | locus YNL175C, strain NOP13, stronger effect = lower value 1.01 | locus YNL197C, strain WHI3, stronger effect = lower value 0.994 | locus YNL224C, strain SQS1, stronger effect = lower value 0.968 | locus YOR083W, strain WHI5 (second series), stronger effect = lower value 0.981 | locus YPL241C, strain CIN2, stronger effect = lower value 1
